Results filed as inconclusive are left out. The source made the active and inactive calls. Calls come from the whole dose curve.
Experiments:
[1] = target: Acetylcholinesterase (Homo sapiens) (UniProt P22303); test: Acetylcholinesterase (AChE) small molecule antagonists: colormetric cell-based qHTS assay (AID 1347395); conditions: SH-SY5Y cells AChE activity, colorimetric (Ellman); series mostly up to 115 µM; note: nearly all actives have a fitted effect of over 30% in size
Summary of the method: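 SH-SY5Y cells; cpd 30 min 37 C; + DTNB/acetylthiocholine, 90 min 37 C; colorimetric thiocholine read; qHTS.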

[2] = target: Acetylcholinesterase (Homo sapiens) (UniProt P22303); test: Acetylcholinesterase (AChE) small molecule antagonists: enzyme-based qHTS assay (AID 1347397); conditions: Potency: AChE enzyme activity inhibition; outcome: AChE enzyme activity inhibition; series mostly up to 115 µM; note: nearly all actives have a fitted effect of over 55% in size
Summary of the method: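 Tox21 library chemicals are tested in qHTS format against recombinant human AChE. The enzyme, dispensed at 50 mU/mL, sits with compound for 30 min at room temperature. A DTNB–acetylthiocholine cocktail follows, and colour is read after 10 min.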

[3] = target: Acetylcholinesterase (Homo sapiens) (UniProt P22303); test: Acetylcholinesterase (AChE) small molecule antagonists: fluorescence cell-based qHTS assay (AID 1347398); conditions: SH-SY5Y cells; Potency: AChE activity; outcome: AChE activity; series mostly up to 115 µM; note: nearly all actives have a fitted effect of over 50% in size
Summary of the method: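 Cellular AChE inhibition: SH-SY5Y cells treated with test chemical for 30 min at 37 C, then acetylthiocholine hydrolysis followed over 40 min at room temperature via thiocholine-reactive Thiolite Green fluorescence (490/520 nm).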

[4] = target: Acetylcholinesterase (Homo sapiens) (UniProt P22303); test: Acetylcholinesterase (AChE) small molecule antagonists: enzyme-based qHTS assay with human liver microsomes (AID 1347399); conditions: Potency: qHTS inhibition; outcome: qHTS inhibition; series mostly up to 115 µM; note: nearly all actives have a fitted effect of over 60% in size
Summary of the method: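 Recombinant human AChE (50 mU/mL in the enzyme mix) and human liver microsomes (0.25 mg/mL final) were preincubated with compound and NADPH (0.25 mg/mL final) for 30 min at 37 C. Acetylthiocholine/DTNB was then added; thiocholine was read colorimetrically after 10 min at room temperature.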
% is set by controls: 0 for no effect and ±100 for the full control effect.

Acetylcholinesterase (Homo sapiens), sequence (P22303 whole entry, looked up): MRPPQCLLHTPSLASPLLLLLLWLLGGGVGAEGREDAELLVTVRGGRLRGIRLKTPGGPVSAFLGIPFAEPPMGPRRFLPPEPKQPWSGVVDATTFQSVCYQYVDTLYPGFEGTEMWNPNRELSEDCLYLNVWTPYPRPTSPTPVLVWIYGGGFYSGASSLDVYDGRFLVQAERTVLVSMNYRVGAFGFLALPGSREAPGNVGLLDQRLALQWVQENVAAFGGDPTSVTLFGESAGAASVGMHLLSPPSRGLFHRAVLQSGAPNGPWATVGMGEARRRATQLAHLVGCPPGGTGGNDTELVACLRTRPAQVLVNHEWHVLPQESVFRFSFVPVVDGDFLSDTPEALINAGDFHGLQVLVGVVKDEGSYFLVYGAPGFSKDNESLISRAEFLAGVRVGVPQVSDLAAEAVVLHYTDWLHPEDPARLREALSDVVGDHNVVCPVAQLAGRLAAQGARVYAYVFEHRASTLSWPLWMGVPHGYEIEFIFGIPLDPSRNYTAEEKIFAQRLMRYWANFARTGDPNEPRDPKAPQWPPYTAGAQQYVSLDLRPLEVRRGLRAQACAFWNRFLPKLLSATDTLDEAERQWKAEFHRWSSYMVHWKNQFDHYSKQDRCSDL

Nc1ccccc1O
inactive: Potency [1] | Potency [2] | Potency [3] | Potency [4]

CCCc1ccc(N)cc1
inactive: Potency [1] | Potency [2] | Potency [3] | Potency [4]

CCCCCCCCCCCCCCCCCl
inactive: activity, negative = inhibition [1] 0.0979% [at 23.6 µM] | activity change, negative = inhibition [2] 0.4% [at 23.6 µM] | activity change, negative = inhibition [3] -0.0126% [at 23.8 µM] | activity change, negative = inhibition [4] 2.03% [at 23.6 µM]

COC(=O)CC(C(C)=O)C(=O)OC (configuration not stated)
inactive: Potency [1] | Potency [2] | Potency [3] | Potency [4]

C=C(C)C(=O)OCCOCCOC(=O)C(=C)C
inactive: Potency [1] | Potency [2] | Potency [3] | Potency [4]

CC1CCC(C(C)(C)O)CC1 (configuration not stated)
inactive: Potency [1] | Potency [2] | Potency [3] | Potency [4]

C1=CCC(c2ccccc2)CC1 (configuration not stated)
inactive: Potency [1] | Potency [2] | Potency [3] | Potency [4]

COCCc1ccccn1
inactive: Potency [1] | Potency [2] | Potency [3] | Potency [4]

COc1cc(OC)c2ccc(=O)oc2c1
inactive: Potency [1] | Potency [2] | Potency [3] | Potency [4]

COc1ccccc1N1CCN(CCCNc2cc(=O)n(C)c(=O)n2C)CC1
inactive: Potency [1] | Potency [2] | Potency [3] | Potency [4]

O=C(Nc1cccc([N+](=O)[O-])c1)c1cc2ccccc2cc1O
inactive: Potency [1] | Potency [2] | Potency [3] | Potency [4]

C=CC(C)(CCC=C(C)C)OC(=O)C(C)C (configuration not stated)
inactive: Potency [1] | Potency [2] | Potency [3] | Potency [4]

Cc1cccc([N+](=O)[O-])c1C(=O)O
inactive: Potency [1] | Potency [2] | Potency [3] | Potency [4]

CC[N+]1(CC)CCC(=C(c2ccccc2)c2ccccc2)C1C (configuration not stated)
inactive: Potency [1] | Potency [2] | Potency [3] | Potency [4]

CC(=N\O)/C(C)=N/O
inactive: Potency [1] | Potency [2] | Potency [3] | Potency [4]

CCCC(=O)OCc1ccccc1
inactive: Potency [1] | Potency [2] | Potency [3] | Potency [4]

C=C(C)CCCC(C)CCO (configuration not stated)
inactive: Potency [1] | Potency [2] | Potency [3] | Potency [4]

FC(F)(F)C(Cl)(Cl)Cl
inactive: Potency [1] | Potency [2] | Potency [3] | Potency [4]

CCCCOC(=O)[C@@H](C)Oc1ccc(Oc2ccc(C(F)(F)F)cn2)cc1
inactive: Potency [1] | Potency [2] | Potency [3] | Potency [4]

Brc1cc2ccccc2c2ccccc12
inactive: Potency [1] | Potency [2] | Potency [3] | Potency [4]

CCC(C)c1ccccc1 (configuration not stated)
inactive: Potency [1] | Potency [2] | Potency [3] | Potency [4]

CN1CCCN=C1COC(=O)C(O)(c1ccccc1)C1CCCCC1 (configuration not stated)
inactive: Potency [1] | Potency [2] | Potency [3] | Potency [4]

C=CC(=O)O
inactive: Potency [1] | Potency [2] | Potency [3] | Potency [4]

CCc1cc(Cc2cc(CC)c(N)c(CC)c2)cc(CC)c1N
inactive: Potency [1] | Potency [2] | Potency [3] | Potency [4]

CCCCCOC(=O)c1ccc(O)cc1
inactive: Potency [1] | Potency [2] | Potency [3] | Potency [4]

CCCCCCCC/C=C\CCCCCCCC(=O)OCC
inactive: Potency [1] | Potency [2] | Potency [3] | Potency [4]

CCCCNC1CC(C)(C)NC(C)(C)C1
inactive: Potency [1] | Potency [2] | Potency [3] | Potency [4]

Cc1cn[nH]c1
inactive: Potency [1] | Potency [2] | Potency [3] | Potency [4]

Oc1c(Br)cc(Br)c2cccnc12
inactive: Potency [1] | Potency [2] | Potency [3] | Potency [4]

CCOC(=O)c1ccccc1OC
inactive: Potency [1] | Potency [2] | Potency [3] | Potency [4]

CC(C)(C)C(=O)Oc1ccc(S(=O)(=O)Nc2ccccc2C(=O)NCC(=O)O)cc1
inactive: Potency [1] | Potency [2] | Potency [3] | Potency [4]

CCc1cc(S(=O)(=O)O)c2cc(C(C)C)cccc1-2
inactive: Potency [1] | Potency [2] | Potency [3] | Potency [4]

C1COC1
inactive: Potency [1] | Potency [2] | Potency [3] | Potency [4]

C=CCOc1c(Br)cc(Br)cc1Br
inactive: Potency [1] | Potency [2] | Potency [3] | Potency [4]

O=C(O)COc1ccc2ccccc2c1
inactive: Potency [1] | Potency [2] | Potency [3] | Potency [4]

C[N+](C)(CCOc1ccccc1)Cc1cccs1
inactive: Potency [1] | Potency [2] | Potency [3] | Potency [4]

Cc1cc(C)c(NC(=O)CN(CC(=O)O)CC(=O)O)c(C)c1Br
inactive: Potency [1] | Potency [2] | Potency [3] | Potency [4]

C/C(=C\C(C)CC(C)CC(C)C)C1CC(=O)OC1=O (configuration not stated)
inactive: Potency [1] | Potency [2] | Potency [3] | Potency [4]

Source: PubChem BioAssay (Tox21)
